# From PubChem
# GALK inhibitor: inhibitors of human galactokinase | Purified GALK, Kinase-Glo residual ATP luminescence | P51570 | actives 0.007% (n = 270,000) | Potency, µM (series often up to 57.5 µM), inactives show top-dose activity change, negative = inhibition, actives largely listed as inhibitors; note: potency is the fitted concentration of half-maximal effect; % is set by controls: 0 for no effect and ±100 for the full control effect
# Target sequence (P51570 whole entry, looked up): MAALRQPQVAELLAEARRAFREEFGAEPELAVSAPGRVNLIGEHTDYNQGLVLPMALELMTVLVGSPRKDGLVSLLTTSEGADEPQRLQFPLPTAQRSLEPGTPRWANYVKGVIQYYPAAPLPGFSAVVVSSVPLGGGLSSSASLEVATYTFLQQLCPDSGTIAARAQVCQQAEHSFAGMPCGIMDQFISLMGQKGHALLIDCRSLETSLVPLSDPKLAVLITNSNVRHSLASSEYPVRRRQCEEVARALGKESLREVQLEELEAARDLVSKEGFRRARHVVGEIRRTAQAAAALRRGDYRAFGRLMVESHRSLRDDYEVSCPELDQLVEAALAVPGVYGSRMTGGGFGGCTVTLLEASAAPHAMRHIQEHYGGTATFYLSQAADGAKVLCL
#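 ATP-depletion format; final 35 uM ATP, 100 uM D-galactose, 5 nM enzyme; pH 8.0 HEPES/Mg2+ buffer; 60 min RT; luminescence read 10 min after detection reagent.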
# D1 agonist: agonists of human D1 dopamine receptor | P21728 | HEK293 T-REx D1 cells, calcium flux, agonist mode | activation, % at 2 µM | actives 1% (n = 360,000) | AID 504660; in the data active = activation above about 30%; note: 0% is about no effect
#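 Tetracycline-induced HEK293 TREx D1 cells, force-coupled to calcium signalling, were dye-loaded with a no-wash calcium kit. Compound was pin-added after a 10 s baseline. Fluorescence was read kinetically at 1 cycle/s for 180 s, with calcium rises flagged as agonism.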
# Eya2 inh: Eya2 (human) phosphatase inhibition. recombinant Eya2, OMFP fluorescence dephosphorylation (OMFP is methylfluorescein phosphate). Potency, µM (series often up to 76.9 µM), for the others: at the highest dose activity, negative = inhibition, hits mostly inhibitors. actives 0.006% (n = 330,000); note: potency is the fitted concentration of half-maximal effect; % is set by controls: 0 for no effect and ±100 for the full control effect
#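 Eya2 (0.2 uM) preincubated 10 min at ambient with compound, then OMFP substrate added at 50 uM; 10 min reaction in 50 mM HEPES pH 7.5, 50 mM NaCl, 5 uM MgCl2, 0.05% BSA, 1 mM DTT. Fluorescence read at Ex 485/Em 525 nm.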
# USP2a block: blocks human ubiquitin-specific protease USP2a. Potency, µM (series often up to 38.3 µM), without a hit: at the highest dose activity change, negative = inhibition, usual class: inhibitors. actives 0.01% (n = 330,000). USP2 core, Ub-CHOP2 coupled fluorogenic reporter, 485/531;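 note: potency is the fitted concentration of half-maximal effect; plate controls were DMSO wells for no effect and full inhibition by NEM control for full effect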
#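 Cell-free coupled assay: 10nM USP2 core preincubated 30min RT with compound in Tris-HCl pH 8.0/CaCl2/CHAPS buffer, then 25nM Ub-CHOP2 and 25nM reporter substrate; fluorescence (Ex 485/Em 531) read after 60min RT, normalized to NEM inhibition, concentration-response curves fitted.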
# D1 PAM: potentiators of human D1 dopamine receptor. P21728. HEK293 TREx D1 cells, calcium flux, dopamine EC20 potentiation. potentiation, % at 10 µM. actives 0.036% (n = 360,000); in the data active = potentiation above about 30%; note: 0% is about no effect
# D1 antag: antagonists of human D1 dopamine receptor; P21728; HEK293 TREx D1 cells, calcium flux, dopamine EC80; hits give low values; activity change, negative = inhibition, % at 10 µM; actives 3.2% (n = 360,000); AID 504652; in the data active = activity change below about -30%; note: % is set by controls: 0 for no effect and ±100 for the full control effect
#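 Calcium flux readout: force-coupled, inducible Hek293 Trex D1 line, cells induced overnight at 30 C with tetracycline, dye-loaded 30–90 min at RT. Antagonism scored against EC80 dopamine challenge given 180 s after compound.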
# Active calls of the source: *; u = inconclusive; x = no result shown; ! = not active in a repeat. Most compounds without a hit are left out; they make up all but 3.9% or so of the library. Unless noted, calls come from the whole dose curve; as a rule, active = well fitted inhibition curve with a large enough effect; inconclusive = small, poorly fitted or top-dose-only effect, or effect the other way; inactive = flat fitted curve, though single readings scatter.
SMILES,GALK inhibitor,D1 agonist,Eya2 inh,USP2a block,D1 PAM,D1 antag
CCn1c(-c2cc(-c3ccc(C)c(C)c3)nc3ccccc23)n[nH]c1=S,0.0%,1.9,-7.1%,1.4%,-0.1,-1.9
COc1ccccc1CNC(=O)c1cnc2ccccn2c1=O,1.4%,-2.8,16.0%,1.3%,-3.6,-4.7
CCC(C)(C)NC(=S)Nc1ccc(-c2nc3ccc(C)cc3s2)cc1,-0.5%,-0.2,3.6%,-6.7%,1.4,21.6
O=C(COC(=O)CC(c1ccccc1)c1ccccc1)NCc1ccc(Cl)cc1,1.9%,28.7,-1.9%,-9.7%,-5.9,-34.0*
O=C(Cn1c(SCC(=O)Nc2ccc(F)cc2)nc2ccccc21)NCc1ccccc1Cl,x,32.7*,x,x,-0.3,-20.2
Cc1cccc(N(C)S(=O)(=O)c2ccc(-c3cnc(C4CC4)o3)cc2)c1,-2.4%,8.8,-2.1%,-8.8%,-10.0,-37.5*
Cc1cccc(N2C(=O)CCSC23C(=O)N(Cc2ccc(F)cc2)c2ccccc23)c1 (configuration not stated),x,2.9,x,x,-2.9,9.5
COc1ccc(S(=O)(=O)c2c(Nc3ccc(C)cc3C)sc(C(=O)c3ccc(F)cc3)c2N)cc1,x,87.7*,x,x,-3.1,-48.1*
Cc1ccc(Cn2c(CO)cnc2SCC(=O)NCc2ccccc2Cl)cc1,x,19.9,x,x,3.3,-2.0
Cc1ccccc1N=C(NOCc1ccc(Cl)cc1Cl)c1nonc1N,0.3%,3.0,-22.7%,-13.1%,-5.7,-47.9*
Cc1ccc(-c2c(C(=O)N3CCN(c4cccc(C)c4C)CC3)oc(=O)c3ccccc23)cc1,x,2.8,x,x,2.9,27.0
COc1ccc(NC(=O)CC2C(=O)N(c3cccc(OC)c3)C(=O)N2Cc2cccnc2)cc1 (configuration not stated),x,0.2,x,x,2.3,-64.6*
Clc1ccc(SCCOCCN2CCCCC2)cc1,3.7%,18.5,-6.1%,-0.5%,-4.0,9.4
COc1ccc(OC)c(NC(=O)COC(=O)c2n[nH]c3ccccc23)c1,x,16.7,-6.7%,0.1%,x,-38.8*
Cc1cccc(C(=O)OCc2cc(=O)n3nc(C4CCCCC4)sc3n2)c1,x,-0.2,x,x,-2.7,18.9
Cc1cccc2cc3c(N)c(C(=O)Nc4ccc(N5CCOCC5)cc4)sc3nc12,-4.1%,24.5,-3.8%,2.7%,-5.6,-7.6
NC(=Nc1ccc(Cl)cc1)c1ccccc1,0.7%,70.8*,3.5%,4.4%,-3.0,-53.2*
COc1ccc(C2/C=C\CN(C(=O)C3CCCC3)[C@H](Cc3ccccc3)C(=O)N2Cc2ccc(F)cc2)cc1 (some centres not stated),-0.1%,4.7,-12.7%,4.9%,8.6,-37.0*
O=C(CC1C(=O)N(c2ccc(F)cc2)C(=O)N1Cc1ccc2c(c1)OCO2)Nc1ccc(F)cc1 (configuration not stated),x,-1.5,x,x,-1.9,-0.7
O=C1C(c2ccc(F)cc2)N(Cc2ccccc2Cl)C(=O)CN1C1CCCCC1 (configuration not stated),x,-2.2,x,x,-0.7,-42.4*
CC(C)OC(=O)CSc1nnc(-c2ccccc2)n1N,-1.8%,-1.2,8.5%,-2.2%,-5.0,-0.3
Cc1ccc(OCc2nc(-c3ccc(C(=O)N4CCN(c5cc(Cl)ccc5C)CC4)cc3)oc2C)cc1,x,5.2,x,x,-4.8,-33.9*
Cc1ccccc1Nc1nnc(-c2ccc(C)c(S(=O)(=O)N3CCN(C)CC3)c2)c2ccccc12,x,5.5,x,x,-0.9,-6.9
CC1=NN(c2ccccc2)C(=O)/C1=C\C=C1/N(C)c2ccccc2C1(C)C,0.2%,68.0*,-18.4%,2.7%,-3.0,-18.8
O=C(CCNS(=O)(=O)c1ccc(Br)s1)Nc1ccc(Br)cc1,x,9.3,x,x,-0.9,-7.9
SMILES,GALK inhibitor,D1 agonist,Eya2 inh,USP2a block,D1 PAM,D1 antag
O=C(c1ccc(COc2ccc(Cl)cc2)cc1)N1CCCCC1,0.1%,7.8,-12.6%,-8.6%,x,8.8
c1ccc(-c2noc(CSc3nnnn3-c3ccccc3)n2)cc1,0.6%,13.4,12.8%,-8.4%,-4.8,-42.9*
COc1ccccc1N1CCN(C(=O)c2cccc(S(=O)(=O)N3CCCCCC3)c2)CC1,x,2.6,-2.6%,-0.7%,-5.2,-42.5*
CCOc1ccc(NC(=O)c2sc(-n3nc(C)c(Cc4ccc(Cl)cc4)c3C)nc2C)cc1,x,1.4,x,x,1.1,7.8
Cc1ccc(NC(=O)Cn2c(=O)n(CC(=O)NCCc3ccccc3)c(=O)c3ccccc32)cc1,x,-0.1,x,x,-1.3,-12.7
Cn1c(N)c(C(=O)COC(=O)/C=C/c2ccc(F)cc2)c(=O)n(C)c1=O,x,8.9,8.0%,-0.4%,1.0,-4.6
Cc1ccc2c(c1)N(C(=O)CCC(=O)N1CCN(c3cccc(C)c3C)CC1)CCO2,x,1.8,-11.0%,3.2%,-0.5,-1.5
Cc1cccc(-n2ncc(C(=O)N3CCOCC3)c2C2CCN(C(=O)OC(C)(C)C)CC2)c1,x,0.6,x,x,-4.7,-76.7*
Cc1ccc2c(c1)N(C(=O)CCC(=O)N1CCN(c3ccccc3)CC1)CCO2,x,1.8,5.5%,0.3%,-11.1,-49.9*
CCOC(=O)c1c(S(=O)(=O)N2CCC(C(=O)NCc3cccc(OC)c3)CC2)c(C)n(C)c1C,x,0.9,x,x,-1.6,4.8
CNC(=O)C1CCC(Cn2c(=O)c3sccc3n(CC(=O)Nc3ccc(C)c(C)c3)c2=O)CC1 (configuration not stated),x,3.2,x,x,-2.3,-27.6
CCc1ccc(C2=CC(c3c(F)cccc3Cl)n3c(nc4ccccc43)N2)cc1 (configuration not stated),x,39.0*,x,x,-0.6,-7.7
CN1CCN(Cc2c(O)ccc3cc(-c4ccccc4)c(=O)oc23)CC1,x,0.6,x,x,-1.2,-4.4
Cc1cccc(NC(=S)NC2CCSc3ccccc32)c1 (configuration not stated),-5.6%,7.6,-5.4%,0.2%,-10.8,-33.1*
CCOc1ccccc1NC(=O)C(c1ccccc1)N1Cc2ccccc2C1=O (configuration not stated),x,0.1,x,x,1.8,-1.5
Cc1ccccc1S(=O)Cc1ccc(C(=O)N2CCN(c3cccc(C)c3C)CC2)o1 (configuration not stated),x,0.1,x,x,-1.0,-10.7
COc1ccc(/C=C/C(=O)c2ccccc2)cc1Cn1nnc2ccccc21,-4.3%,3.2,-3.5%,-28.3%,-2.0,-30.7*
CCc1nn(CC(=O)NCCCN2CCOCC2)c(=O)c2cc3cc(F)ccc3n12,1.7%,-0.4,-10.1%,-5.5%,-12.5,-73.7*
